Screens as filed in PubChem BioAssay.
Shown are actives, neighbours in structure and some others; about 4.8% of the full set was active somewhere.
D3 antag = D3 dopamine receptor (human) antagonism; P35462; D3R cells, DiscoveRx beta-arrestin luminescence, antagonist mode; active compounds read low; max response, negative = inhibition, %; hit rate 2.5% among 360,000; in the data active means max response below about -50%; inconclusive means no clear call, values can overlap the other calls
Target sequence (P35462 whole entry, looked up): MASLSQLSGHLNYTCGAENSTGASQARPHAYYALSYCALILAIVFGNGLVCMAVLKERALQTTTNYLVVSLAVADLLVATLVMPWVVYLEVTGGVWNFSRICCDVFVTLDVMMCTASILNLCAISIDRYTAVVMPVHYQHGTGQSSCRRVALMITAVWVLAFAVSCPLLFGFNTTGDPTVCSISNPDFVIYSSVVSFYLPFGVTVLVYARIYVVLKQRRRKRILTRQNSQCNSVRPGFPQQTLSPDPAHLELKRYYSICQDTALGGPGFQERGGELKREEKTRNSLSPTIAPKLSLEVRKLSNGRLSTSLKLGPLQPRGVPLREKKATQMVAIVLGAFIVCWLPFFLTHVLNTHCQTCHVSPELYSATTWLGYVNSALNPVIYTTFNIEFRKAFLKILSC
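Cells plated overnight at 1500 cells/well, then exposed to library compounds with dopamine controls for 90 minutes at 37 degrees C. DiscoveRx reagent added for 30–60 minutes at room temperature; luminescence read, quantitative HTS format.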
S2 tox = cell viability loss in ATXN counter-screen. S2 cells (HEK-293 line with an ATXN2-luciferase reporter) viability, CellTiter-Fluor protease fluorescence, 24 h. Potency, µM (titrated, usually from 56.7 µM), usual class: cytotoxic. hit rate 0.49% among 400,000. AID 651635; further: nearly all actives have a fitted effect of over 40% in size
HepG2 tox-1 = HepG2 cytotoxicity, counter-screen for TGF-b inhibitors; AID 588856; hit rate 0.76% among 410,000; Potency, µM (doses to about 46.1 µM), most hits filed as cytotoxic; HepG2 CAGA-GFP viability, ATP luminescence, 18 h
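CellTiter-Glo luminescence gave cytotoxicity after 18 hours at 37 degrees C. The cells were HepG2 CAGA-GFP in 1% FBS DMEM, stimulated with 500 pg/mL TGF-beta after compound addition. %Activity was normalised to no-cell wells (complete cell-killing) and DMSO (no toxicity), and curves were fitted and classified.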
TGFb SMAD3 inh = TGF-b pathway inhibition. HepG2 CAGA-GFP TGF-b/SMAD3 reporter, GFP fluorescence, 18 h; TGF-beta stimulated, 500 pg/mL final. Potency, µM (doses to about 46.1 µM), most hits filed as inhibitors. hit rate 1.2% among 410,000. AID 588855; further: nearly all actives have a fitted effect of over 65% in size
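GFP signal (ex488/em500-530) from TGF-beta-stimulated HEPG2 CAGA-GFP cells, 500 pg/mL final, 18 h at 37 degrees C in DMEM plus 1% FBS, normalized to unstimulated and DMSO-stimulated controls.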
DRD3 agonist = agonists of human D3 dopamine receptor. P35462. D3R DiscoveRx beta-arrestin cells, luminescence, 90 min. max activation, %. hit rate 0.58% among 410,000. AID 652048; in the data active means max activation above about 30%
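Agonist-mode cell screen: cells plated at 1500/well and incubated overnight at 37 °C, then exposed to library compounds for 90 min at 37 °C. Detection reagent was added for 30–60 min at room temperature, and luminescence was read.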
ATXN2 expr inh = reduces ATXN2 reporter expression in HEK-293 cells; HEK-293 ATXN2-luciferase reporter, luminescence, 24 h; Potency, µM (top dose mostly 57 µM), usual class: inhibitors; hit rate 0.72% among 360,000; further: nearly all actives have a fitted effect of over 55% in size
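ATXN2-luciferase reporter cells (luciferase flanked by upstream and downstream ATXN2 gene portions) were treated 24 h at 37 °C with compounds at up to 57 uM. SteadyGlo luminescence gave expression; GF-AFC fluorescence gave viability.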
TGFb CAGA inh = TGF-b pathway inhibition, cherry-pick retest; shares compounds with TGFb SMAD3 inh; HepG2 CAGA-GFP TGF-b reporter, GFP fluorescence, 18 h; cells stimulated with TGF-beta, 500 pg/mL; Potency, µM (series often up to 46.1 µM), hits mostly inhibitors; hit rate 63% among 1,600; AID 720534; further: nearly all actives have a fitted effect of over 65% in size
HepG2 tox-2 = toxic to HepG2 cells in TGF-b counterscreen; shares compounds with TGFb SMAD3 inh; hit rate 27% among 1,600; Potency, µM (top dose mostly 46.1 µM), most hits filed as inhibitors; HepG2 CAGA-GFP viability, ATP luminescence, 18 h; cells stimulated with TGF-beta, 500 pg/mL; AID 720535; further: nearly all actives have a fitted effect of over 70% in size
CCL64 TGFb inh = blocks TGF-b signaling in CCL64 reporter cells. CCL64 CAGA-GFP reporter, TGF-b stimulated, GFP fluorescence, 18 h. AID 720536. hit rate 41% among 1,600. Potency, µM (highest dose often 46.1 µM), usual class: inhibitors. shares compounds with TGFb SMAD3 inh; further: nearly all actives have a fitted effect of over 65% in size
COP TGFb inh = TGF-b inhibition validated with COP promoter. hit rate 3% among 1,600. Potency, µM (series often up to 46.1 µM), hits mostly inhibitors. HepG2 COP-GFP TGF-b reporter, GFP fluorescence, 18 h; cells stimulated by added recombinant TGF-beta. AID 720537. shares compounds with TGFb SMAD3 inh; further: nearly all actives have a fitted effect of over 70% in size
Large screens that a line does not name were inactive (follow-up assays come after a bar, where shown); ! = not confirmed by another sample. Unless noted, the call rests on the fitted dose curve; in most records, active means well fitted curve in the direction sought with a large enough effect; inconclusive means small, poorly fitted or top-dose-only effect, or another doubt; inactive means no such curve, though single readings can be large; an effect the other way counts as inactive or inconclusive.

O=C(O)CSCC(=O)Nc1cc(C(F)(F)F)ccc1Cl	none
CCCN(CCC)Cc1c(C(=O)N/N=C/C(C)=C\c2ccco2)nnn1-c1nonc1N	TGFb SMAD3 inh 7.9µM, ATXN2 expr inh inconclusive (no result: S2 tox) | TGFb CAGA inh 5.2µM | HepG2 tox-2 inconclusive | CCL64 TGFb inh inconclusive | COP TGFb inh inactive
CC(C)c1ccc(/C=C(\c2nc3ccccc3[nH]2)S(=O)(=O)c2ccccc2)cc1	D3 antag -73, S2 tox inconclusive, HepG2 tox-1 10µM, TGFb SMAD3 inh 7.9µM, ATXN2 expr inh inconclusive | TGFb CAGA inh 16µM | HepG2 tox-2 10µM | CCL64 TGFb inh 4.6µM | COP TGFb inh inactive
NC(Cc1ccc(C(F)(F)F)cc1)c1csc(NC(=O)Nc2ccccc2Cc2ccccc2)n1 (configuration not stated)	HepG2 tox-1 6.3µM, TGFb SMAD3 inh 3.2µM, ATXN2 expr inh inconclusive (no result: S2 tox) | TGFb CAGA inh inconclusive | HepG2 tox-2 inconclusive | CCL64 TGFb inh 15µM | COP TGFb inh inconclusive
COc1ccc(CCNC(=O)c2cc(Nc3cc(C)cc(C)c3)nc3ccccc23)cc1OC	S2 tox inconclusive, TGFb SMAD3 inh inconclusive (no result: D3 antag)
COc1ccc(-c2onc(C)c2C)cc1S(=O)(=O)N1c2ccccc2CC1C (configuration not stated)	TGFb SMAD3 inh inconclusive (no result: D3 antag, S2 tox, ATXN2 expr inh)
O=C(N/N=C\c1ccc(-c2ccccc2[N+](=O)[O-])o1)C1COc2ccccc2O1 (configuration not stated)	none
CCn1ccc2cc(S(=O)(=O)N3CCCN(C(=O)NCC(=O)OC)CC3)ccc21	none (no result: D3 antag)
O=C(/C=C/c1ccc(F)cc1)Nc1ccc(S(=O)(=O)N2CCOCC2)cc1	none
CC(C)CCNC(=O)C(c1ccco1)N(Cc1cccs1)C(=O)Cn1nnc2ccccc21 (configuration not stated)	TGFb SMAD3 inh 7.08µM | TGFb CAGA inh inconclusive | HepG2 tox-2 inactive | CCL64 TGFb inh inconclusive | COP TGFb inh inactive
CC(C)(C)n1ncc2c(=O)n(Cc3cccc(C#N)c3)cnc21	none (no result: D3 antag, S2 tox, DRD3 agonist, ATXN2 expr inh)
O=C(c1[nH]nc2c1CCc1ccccc1-2)N1CCN(Cc2ccc3c(c2)OCO3)CC1	D3 antag inconclusive, TGFb SMAD3 inh 11µM | TGFb CAGA inh 12µM | HepG2 tox-2 inconclusive | CCL64 TGFb inh inconclusive | COP TGFb inh inactive
CCN(CC)S(=O)(=O)c1cccc(NC(=O)Nc2cccc(C(F)(F)F)c2)c1	S2 tox inconclusive, HepG2 tox-1 11µM, TGFb SMAD3 inh 7.9µM, ATXN2 expr inh 22µM | TGFb CAGA inh 10µM | HepG2 tox-2 inconclusive | CCL64 TGFb inh 8.2µM | COP TGFb inh inactive
COC(=O)/C=C/c1ccc2c(c1)S(=O)(=O)N(C1CCCC1)[C@H]2CC(=O)OC	TGFb SMAD3 inh inconclusive (no result: D3 antag, S2 tox, DRD3 agonist, ATXN2 expr inh)
Cc1cc(NC(=O)CCC(=O)N(CCC(C)C)CC(=O)NCC2CCCO2)no1 (configuration not stated)	none
CCOC(=O)c1ccc(NC(=O)CC2Nc3cc(C)c(C)cc3NC2=O)cc1 (configuration not stated)	S2 tox inconclusive, ATXN2 expr inh inconclusive (no result: D3 antag)
O=C(Nc1ccc(N2CCOCC2)c(Cl)c1)c1ccc([N+](=O)[O-])o1	D3 antag inconclusive, S2 tox inconclusive, HepG2 tox-1 13µM, TGFb SMAD3 inh 8.9µM (no result: ATXN2 expr inh) | TGFb CAGA inh 15µM | HepG2 tox-2 21µM | CCL64 TGFb inh 13µM | COP TGFb inh inconclusive
CCOC(=O)c1c(-c2cccs2)csc1N	TGFb SMAD3 inh inconclusive | TGFb CAGA inh inactive | HepG2 tox-2 inactive | CCL64 TGFb inh inactive | COP TGFb inh inactive
CNc1ccc(C=C2c3ccccc3-c3ccccc32)cc1	TGFb SMAD3 inh inconclusive (no result: D3 antag, S2 tox, DRD3 agonist, ATXN2 expr inh)
CCN1CCN(CC(=O)Nc2ccc(-c3cccc4c(=O)cc(N5CCOCC5)oc34)c3sc4ccccc4c23)CC1	none (no result: D3 antag, S2 tox, HepG2 tox-1, TGFb SMAD3 inh, DRD3 agonist)
CC[C@]12c3[nH]c4ccc(Cl)cc4c3CCN1C(=O)[C@@H](CC(=O)NCC13CC4CC(CC(C4)C1)C3)C[C@@H]2C(=O)N1CCN(C(=O)C2CC2)CC1	S2 tox inconclusive, TGFb SMAD3 inh 10µM, ATXN2 expr inh 25µM | TGFb CAGA inh 9.2µM | HepG2 tox-2 inconclusive | CCL64 TGFb inh 23µM | COP TGFb inh inactive
CCCC(=O)NC(c1ccco1)c1cc([N+](=O)[O-])c2cccnc2c1O (configuration not stated)	D3 antag inconclusive, ATXN2 expr inh inconclusive
C=CC[N+]1([C@H]2C[C@H]3[C@@H]4CC[C@H]5C[C@H](O)[C@@H](N6CCOCC6)C[C@]5(C)[C@@H]4CC[C@]3(C)[C@H]2OC(C)=O)CCCC1	none (no result: D3 antag, S2 tox, HepG2 tox-1, TGFb SMAD3 inh, DRD3 agonist)
CN(C)S(=O)(=O)c1ccc(Cl)c(NC(=O)CN2CCC(Cc3ccccc3)CC2)c1	TGFb SMAD3 inh inconclusive | TGFb CAGA inh 13µM | HepG2 tox-2 inconclusive | CCL64 TGFb inh inconclusive | COP TGFb inh inactive
CCc1ccc(Sc2cc(C(=O)NCCCN3CCC(C)CC3)c3ccccc3n2)cc1	TGFb SMAD3 inh inconclusive, ATXN2 expr inh inconclusive (no result: D3 antag)
Cc1nc2c(-c3ccc(F)cc3)cnn2c(N)c1-c1ccc(F)cc1	D3 antag inconclusive, TGFb SMAD3 inh inconclusive
Cc1cccc(NS(=O)(=O)c2ccc(-c3cnc(C4CC4)o3)cc2)c1C	S2 tox inconclusive, TGFb SMAD3 inh 14µM (no result: ATXN2 expr inh) | TGFb CAGA inh 1.8µM | HepG2 tox-2 inconclusive | CCL64 TGFb inh 4.1µM | COP TGFb inh inactive
Cc1c(C(=O)Nc2ccc(S(=O)(=O)N(C)C3CCN(C)CC3)cc2)oc2ccccc12	S2 tox inconclusive, TGFb SMAD3 inh inconclusive, ATXN2 expr inh inconclusive
COc1ccc(NC(=O)c2c(NCc3ccc(C)o3)sc3c2CCCCC3)c(OC)c1	S2 tox inconclusive, TGFb SMAD3 inh inconclusive (no result: D3 antag)
COc1ccc(C2C(=O)N(C3CCCCCC3)CC(=O)N2CCC2=CCCCC2)cc1 (configuration not stated)	none (no result: D3 antag, S2 tox, ATXN2 expr inh)
CC(C)C(=O)N1CCN(c2ccc(NC(=O)c3ccc([N+](=O)[O-])o3)cc2)CC1	D3 antag inconclusive, TGFb SMAD3 inh inconclusive | TGFb CAGA inh 5.8µM | HepG2 tox-2 10µM | CCL64 TGFb inh inconclusive | COP TGFb inh inactive
